Source: PubChem BioAssay (Sanford-Burnham Center for Chemical Genomics)
The list is a sample of the results.
PLAP activator: activators of human placental alkaline phosphatase; P05187; activation fold at 20 µM; AID 696; purified PLAP enzyme, luminescent substrate read-out; hits give high values; 96,000 compounds, 1.2% hits; in the data active = activation fold above about 2
CYP2C19 act: increases human CYP2C19 enzyme activity | P33261 | activation factor at 5 µM | recombinant CYP2C19, luciferin-H EGE luminescence; hits give high values; 0 = fully inhibited enzyme, 1 = untreated enzyme | 96,000 tested, under 10 active;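 active = activation factor of at least 2 at 5 µM in the primary screen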
CYP2C19 inh: inhibitors of human CYP2C19 | CYP2C19 Supersomes, luciferin-H EGE luminescence, 30 min | 96,000 compounds, 21% hits | AID 778 | P33261 | inhibition, % at 5 µM;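 active = CYP2C19 inhibition above a set limit at 5 µM in the primary screen, cut at about 50% in these data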
CYP2C9 inhib: inhibitors of human CYP2C9; P11712; CYP2C9 Supersomes, luciferin-H conversion, luminescence; inhibition, % at 5 µM; 96,000 compounds, 20% hits;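 active = blocking of liver enzyme CYP2C9 beyond about 50% at 5 µM, limit read from the data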
CYP2C9 activ: CYP2C9 (human) activation. activation factor at 5 µM. recombinant CYP2C9, luciferin-H conversion, luminescence; hits give high values; factor 1 = untreated enzyme, 0 = blocked. P11712. 96,000 compounds, 1.4% hits;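 active = activation factor of 2 or more for CYP2C9 at a 5 µM dose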
Numbers stand for hits; 0 = inactive.

SMILES	PLAP activator	CYP2C19 act	CYP2C19 inh	CYP2C9 inhib	CYP2C9 activ
Cc1c(Cl)ccc2c1NC(=O)[C@]21N[C@@H](Cc2ccccc2)[C@H]2C(=O)N(c3ccc(F)cc3)C(=O)[C@H]21	0	0	0	0	0
O=C(Cn1cnc2ccccc21)OCC(=O)N1CCc2ccccc2C1	0	0	0	0	0
O=C(CSc1nnc(Cc2ccccc2)n1C1CCCCC1)N1CCOCC1	0	0	0	0	0
O=C(C1CCN(C2CC(=O)N(c3cccc(Cl)c3)C2=O)CC1)N1CCCC1 (configuration not stated)	0	0	0	0	0
CCN(CC)c1ccc(NC(=O)c2ccccc2F)cc1	0	0	0	0	3
CCOc1cc(NC(=O)c2ccccc2C)c(OCC)cc1NC(=O)C1=Cc2ccccc2OC1	0	0	0	0	0
